Assay outcomes as filed in PubChem.
RN4220 kill: kills Staphylococcus aureus RN4220. S. aureus RN4220 growth, OD600, 16 h. inhibition, % (no concentration beside the values). hit rate 0.33% among 330,000; in the data active = inhibition above about 85%;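 note: plate controls were untreated cells for no effect and reference antibiotic for full effect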
BJeLR lethal: kills HRASV12-expressing BJeLR cells; BJeLR (HRASV12) viability, CellTiter-Glo ATP luminescence, 48 h; inhibition, % (test concentration not listed); hit rate 0.17% among 300,000; in the data active = inhibition above about 50%
PriA SSB inh: blocks PriA binding to SSB C-terminal tail | hit rate 0.6% among 430,000 | inhibition, % at 33 µM | AlphaScreen SSBct-PriA binding, biotinylated peptide; in the data active = inhibition mostly above about 37%, no sharp cut-off; inactive = mostly below about 20%;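 note: plate controls were negative control peptide for no effect and reference peptide for full effect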
ugtP null kill: compounds lethal to S. aureus RN4220 ugtP deletion mutant; OD600 growth, 16 h; growth inhibition, % (test concentration not listed); hit rate 0.54% among 330,000; AID 1259309; in the data active = growth inhibition above about 68%;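 note: plate controls were untreated wells for no effect and antibiotic for full effect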
MazF activator: activators of E. coli MazEF toxin-antitoxin RNase; FAM/BHQ RNA-DNA oligo cleavage fluorescence, 5 h; hit rate 0.32% among 350,000; activation, % at 20 µM; AID 504720; in the data active = activation above about 50%
Target sequence (P0AE70 whole entry, looked up): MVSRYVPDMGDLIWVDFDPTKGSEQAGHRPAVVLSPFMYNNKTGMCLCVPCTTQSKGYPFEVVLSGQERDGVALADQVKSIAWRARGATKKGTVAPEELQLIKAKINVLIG
Starred values were filed as active, the others as inactive. Hits are enriched below; roughly 1.2% of the tested compounds scored in any of these assays.

How did CC(=O)Nc1cccc(NC(=O)C2CC(=O)N(CCc3ccc(F)cc3)C2)c1 (stereo unspecified) do in these assays?
RN4220 kill: -1.8; BJeLR lethal: -12.3; PriA SSB inh: -13.3; ugtP null kill: -0.3; MazF activator: -9.7

How did COc1ccc(Cn2c3ccc(OC)cc3c3nc4ccccc4nc32)cc1 do in these assays?
RN4220 kill: -1.5; BJeLR lethal: -8.5; PriA SSB inh: -9.0; ugtP null kill: 5.8; MazF activator: 65.3*

What do the screens show for `O=c1[nH]c2ccccc2nc1/C=C/c1ccccc1`?
RN4220 kill: 5.6; BJeLR lethal: 3.4; PriA SSB inh: -1.9; ugtP null kill: -17.0; MazF activator: -6.2

What do the screens show for `C=CCOc1ccc2c(c1)CCC1C2CCC2(C)C(O)C(O)CC12` (stereo unspecified)?
RN4220 kill: -7.9; PriA SSB inh: 6.7; ugtP null kill: 84.4*; MazF activator: -8.4

What do the screens show for `NC(=O)c1nsc(C(=O)N(Cc2cccnc2)C(C(=O)NC2CCCC2)c2ccc(F)cc2)c1N` (stereo unspecified)?
RN4220 kill: 6.7; BJeLR lethal: -8.1; PriA SSB inh: -14.9; ugtP null kill: 6.8; MazF activator: 10.3

How did C=C1C(C(=O)Nc2ccc(OC)cc2)C1C(=O)Nc1ccc(OC)cc1 (stereo unspecified) do in these assays?
RN4220 kill: 0.9; BJeLR lethal: 0.7; PriA SSB inh: -7.9; ugtP null kill: 8.7; MazF activator: 3.5

How did CN1CCN(c2nc(-c3ccccn3)nc3ccccc23)CC1 do in these assays?
RN4220 kill: 3.4; BJeLR lethal: 16.4; PriA SSB inh: 45.5*; ugtP null kill: 2.1; MazF activator: 2.9

What do the screens show for `O=C(Nc1nc(-c2ccccn2)cs1)c1ccc(=O)[nH]c1`?
PriA SSB inh: 95.2*

What do the screens show for `COCCN1CSC(=S)N(Cc2ccco2)C1`?
RN4220 kill: 5.9; BJeLR lethal: 2.7; PriA SSB inh: -11.0; ugtP null kill: 16.3; MazF activator: 1.0

Results for COc1ccc2c(c1)C(C)=CC(C)(C)N2S(=O)(=O)c1ccc(C)cc1 ?
RN4220 kill: 7.4; BJeLR lethal: 31.4; PriA SSB inh: -18.5; ugtP null kill: 1.4; MazF activator: -1.8

What do the screens show for `Cc1ccc(NS(=O)(=O)c2ccc(N3CCN(c4ccc(O)cc4)CC3)c([N+](=O)[O-])c2)c(C)c1`?
RN4220 kill: 0.6; BJeLR lethal: -7.2; PriA SSB inh: 62.9*; ugtP null kill: -15.4; MazF activator: -2.3

Results for O=C(COc1ccc(Cl)cc1Cl)NNC(=S)NCc1ccco1 ?
RN4220 kill: 10.3; BJeLR lethal: -6.0; PriA SSB inh: 11.2; ugtP null kill: -24.4; MazF activator: -2.3

How did CCC1CCCCN1C(=O)CSc1cccc2cccnc12 (stereo unspecified) do in these assays?
PriA SSB inh: 10.5

How did Cc1ccc(NC(=O)/C=C/c2cccc(C(F)(F)F)c2)cc1 do in these assays?
RN4220 kill: 8.0; BJeLR lethal: 7.7; PriA SSB inh: -7.8; ugtP null kill: 2.9; MazF activator: 2.1

How did CCCCOc1ccc(Br)cc1C(C)=NNC1=NCCN1 do in these assays?
RN4220 kill: 10.8; PriA SSB inh: 14.1; ugtP null kill: -24.1

How did CSc1ccc(-c2sc(Nc3ccccc3)n[n+]2-c2ccccc2)cc1 do in these assays?
BJeLR lethal: 3.5; PriA SSB inh: 3.0; MazF activator: 6.7

What do the screens show for `Cc1c(C(=O)Oc2cc(N)n(S(C)(=O)=O)n2)cccc1[N+](=O)[O-]`?
RN4220 kill: 0.6; BJeLR lethal: 1.2; PriA SSB inh: -3.7; ugtP null kill: 7.3; MazF activator: 73.8*

How did COc1ccccc1CNc1ncnc2c1cnn2-c1ccccc1 do in these assays?
RN4220 kill: -2.5; BJeLR lethal: 3.4; PriA SSB inh: 46.1*; ugtP null kill: 14.1; MazF activator: -15.6

How did CCC(=O)Nc1ccc(NC(=S)NC(=O)Cc2ccccc2)cc1 do in these assays?
RN4220 kill: 6.0; BJeLR lethal: 2.3; PriA SSB inh: 7.2; ugtP null kill: 63.4; MazF activator: -1.8

Results for CC(=NNC(=O)C1CCCN(S(=O)(=O)c2ccccc2)C1)c1ccccn1 (stereo unspecified) ?
RN4220 kill: 4.9; PriA SSB inh: 48.8*; ugtP null kill: -0.5

Results for CC(C)C(=O)N1N=C(c2ccc(NS(C)(=O)=O)cc2)CC1c1cccs1 (stereo unspecified) ?
RN4220 kill: 4.0; BJeLR lethal: 5.4; PriA SSB inh: 4.5; ugtP null kill: 3.8; MazF activator: -12.1

Results for CSCC[C@H](NC(=O)COc1ccc(Cl)cc1)c1nc2ccccc2[nH]1 ?
RN4220 kill: 4.8; BJeLR lethal: 6.6; PriA SSB inh: 1.9; ugtP null kill: 3.8; MazF activator: 2.6

Results for O=[N+]([O-])c1ccc(NN=Cc2ccc3c(c2)OCO3)nc1 ?
RN4220 kill: -0.3; PriA SSB inh: 1.8; ugtP null kill: 2.5; MazF activator: 105.7*
